MARV entry inh – inhibitors of Marburg virus binding or cell entry; AID 540276; hit rate 1.8% among 300,000; Marburg virus pseudotyped entry inhibition, cell reporter; Potency, µM (doses to about 37.8 µM), without a hit: at the highest dose activity change, negative = inhibition, hits mostly inhibitors; calls by dose curve; tested in HEK293 cells
HCV inhibitor – HCV inhibition | Huh7.5.1 HCVcc-Cre infection, luciferase reporter, 44 h | Potency, µM (doses to about 41.8 µM), for the others: at the highest dose activity change, negative = inhibition, most hits filed as inhibitors | hit rate 3.4% among 340,000 | AID 651820; active = well fitted inhibition curve with a large enough effect; inconclusive = small, poorly fitted or top-dose-only effect, or another doubt; inactive = no such curve, though single readings can be large or run the other way
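HCVcc-Cre virus at an moi near 0.5 was added right after compound to cells cultured 4 h from seeding (1,000 cells/well). Luciferase activity was determined 44 h later, 15 min after substrate addition at RT.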
VACV mCherry inh – vaccinia inhibition (mCherry reporter); hit rate 0.63% among 310,000; Potency, µM (highest dose often 36.5 µM), inactives show at the top dose activity change, negative = inhibition, usual class: inhibitors; Vaccinia virus mCherry reporter infection, fluorescence; AID 720579; calls by dose curve; tested in A549 cells; also: nearly all actives have a fitted effect of over 35% in size
Lassa entry inh – inhibitors of Lassa virus binding or cell entry; Lassa virus pseudotype entry inhibition, cell reporter; Potency, µM (highest dose often 37.9 µM), inactives show top-dose activity change, negative = inhibition, most hits filed as inhibitors; hit rate 1.2% among 300,000; calls by dose curve; tested in HEK293 cells; also: nearly all actives have a fitted effect of over 50% in size
VACV Venus inh – inhibitors of vaccinia virus (Venus reporter); Vaccinia virus Venus reporter expression, fluorescence; Potency, µM (doses to about 36.5 µM), without a hit: top-dose activity change, negative = inhibition, hits mostly inhibitors; hit rate 0.46% among 330,000; AID 720580; calls by dose curve; tested in A549 cells; also: nearly all actives have a fitted effect of over 30% in size
FMDV antiviral – blocks foot and mouth disease virus; FMDV antiviral cell-based qHTS; Potency, µM (highest dose often 57.9 µM), without a hit: at the top dose activity change, negative = inhibition, usual class: inhibitors; hit rate 1.2% among 410,000; calls by dose curve; tested in HEK293T cells; also: read-out not given here; nearly all actives have a fitted effect of over 45% in size
* marks the source's active call; other numbers are inactive results; i = inactive; ? = inconclusive; . = not tested or not shown; [ ] = dose if it differs, or a comment. Compounds with a hit are over-represented: about 5.3% of the library has one in this group of screens. % is scaled to controls: 0 for no effect and ±100 for the full control effect; potency is read from the fitted curve at half-maximal effect.

SMILES	MARV entry inh	HCV inhibitor	VACV mCherry inh	Lassa entry inh	VACV Venus inh	FMDV antiviral
CC[C@@H]1CCCCN1c1nc(-c2ccncc2)nc2ccccc12	9.2µM*	.	.	.	.	.
CCC(=O)N1CCC1(C)C(=O)Nc1ncc(C)s1 (stereo not given)	.	.	4%	.	-4%	-1%
CCc1ccc(CNC(=O)C2CCN(C(=O)c3ccc(-n4ccc5ccccc54)s3)CC2)cc1	.	.	-18%	?	-23%	-20%
Nc1ccc(/C=C/c2cccc3cccnc23)cc1	.	.	-8%	.	-21%	.
COc1ccc(C(O)C(CN2CCOCC2)c2ccccc2)cc1F (stereo not given)	6%	0%	.	-2%	.	5%
Cc1cccc(NC(=O)c2sc3nc4n(c(=O)c3c2C)N=C(c2ccc(F)cc2)CS4)c1C	.	.	-3%	7%[46.1 µM]	-17%	3%
CCC(CO)Oc1cc(NCc2ccc(C)cc2)c2ncn(C(C)C)c2c1 (stereo not given)	.	?	-24%	.	-23%	-2%
COc1cc(N2CCCC2)c(OC)cc1C=O	-8%	11µM*	.	2%	.	-23%
COc1cc2nc(N3CCN(C(=O)OCc4ccccc4)C(C(=O)NC(C)(C)C)C3)nc(N)c2cc1OC (stereo not given)	11µM*	.	.	?	.	.
COc1ccc2c(c1)CCc1cnc(-n3ncc(C(=O)NCC(C)(C)CN(C)C)c3C)nc1-2	.	.	?	.	-27%	0%
CCOc1ccccc1C(=O)N1c2ccccc2Sc2ccccc21	?	11µM*	.	?	-33%	-14%
COc1ccc2nc(C)cc(N3CCOCC3)c2c1	4%	20%	.	9%	.	-18%
COc1ccc(O[C@@H]2[C@H](O)CO[C@@H]2C=CC#Cc2ccccc2)cc1	8%[14.2 µM]	.	.	.	.	.
COc1cccc(-n2nnc3c(=O)n(Cc4ccc(C)cc4)cnc32)c1	?	5%	.	4.1µM*	.	0%
CN(C)c1ccc(N/C=C/C(=O)c2ccccc2)cc1	?	-19%	.	6.5µM*	.	10µM*
Fc1ccc(Cn2ccc(-c3cnc(-c4ccccc4)s3)n2)cc1	?	10µM*	.	-26%	?	-4%
CC(/C=C1\SC(=S)N(CCC(=O)Nc2ccc(O)cc2)C1=O)=C\c1ccccc1	?	7.9µM*	-3%	?	-9%	0%
C=CCNC(=O)c1onc(CSc2cc(C)cc(C)c2)c1C(=O)NCC=C	.	?	3.2µM*	.	.	-26%
Cc1ccc(NC(=O)C(Cc2ccccc2)NS(=O)(=O)c2ccc3c(c2)c(=O)n(C)c(=O)n3C)cc1 (stereo not given)	-16%[46.1 µM]	.	-11%	-3%[46.1 µM]	-14%	-4%
O=C1c2ccccc2C(=O)c2c(NCCCN(CCO)CCO)cccc21	?	14µM*	?	6%	-10%	?
CC(N)CCCP(=O)(O)O (stereo not given)	.	.	-1%	.	-7%	12%
C=CC(=O)NC(NC(=O)C=C)c1ccccc1F	-4%[46.1 µM]	15%	7.9µM*	-17%	?	-7%
Cc1ccc(C)c(N=Nc2nc3ccccc3n2C)c1	?	14µM*	-13%	?	-25%	.
CCOc1ccc(-c2ncncc2-c2ccc(OC)c(OC)c2)c(O)c1	.	-10%	.	.	.	-22%
O=C(CSc1ccccn1)Nc1nonc1[N+](=O)[O-]	.	7%	.	.	.	32µM*
SMILES	MARV entry inh	HCV inhibitor	VACV mCherry inh	Lassa entry inh	VACV Venus inh	FMDV antiviral
CN1CCO/C1=C(\C(Cl)=C(Cl)Cl)[N+](=O)[O-]	7%[14.2 µM]	7%	-6%	3%	-3%	8%
CC(=O)c1c(C)n(-c2ccc(C)cc2)c2ccc(OC(=O)COc3ccccc3)cc12	-8%[46.1 µM]	.	-12%	-12%[46.1 µM]	-2%	-23%
CC1CCN(C(=O)CCCOc2ccc(Cl)cc2)CC1	2%	-5%	-22%	-23%	-19%	21%
Cc1ccc(/C=C/C(=O)c2ccc([N+](=O)[O-])o2)cc1	.	0.56µM*	-23%	.	?	?
O=C1N[C@@H](Cc2ccccc2)COC(=O)[C@@H](Cc2ccc(F)cc2)C/C=C\C[C@@H]1CC(=O)N(CCO)Cc1ccccc1	.	?	?	.	13µM*	?
Cn1nc(C(=O)NCc2ccc(F)cc2)c2c1-c1ccccc1S(=O)(=O)C2	.	14µM*	.	.	.	0%
CCOC(=O)c1c(NC(=O)CCl)sc(CN(C)C)c1-c1ccccc1	?	?	-13%	-22%	-9%	35µM*
CN(C)c1ccc(/C=N/NC(=S)NCc2ccccc2)cc1	-1%	-28%	-3%	0.28µM*	-11%	21%
Cc1ccc(C)c(S(=O)(=O)N2CCC(c3nc4c(nnn4Cc4ccc(F)cc4)c(=O)[nH]3)CC2)c1	-25%	8%	.	?	-22%	-23%
C=CS(=O)(=O)N(Cc1ccccc1Br)[C@H](CO)Cc1ccccc1	.	-21%	?	.	1.1µM*	?
COc1ccc(OC)c(/C=N/NC(=O)c2cc3c(OC)cccc3[nH]2)c1	10µM*	?	-12%[7.34 µM]	3%	-18%[7.34 µM]	-27%
CCOC(=O)COc1ccc(/C=C/[N+](=O)[O-])c(OCC(=O)OCC)c1	5.2µM*	?	.	21µM*	.	14µM*
COc1ccc(NC(=O)C2(C)CCN2Cc2ccc(OC(F)(F)F)cc2)cc1OC (stereo not given)	.	.	-13%	.	-12%	?
COc1ccc(C(=O)NCCSc2ccccn2)cc1	?	9%	.	14µM*	-38%	?
COc1ccc(CN2CCCC(Cn3cc(C(=O)N4CCCC4)nn3)C2)c(O)c1 (stereo not given)	.	.	-10%	.	-9%	-12%
CC(C)c1ccc(NC(=O)CCCc2nc(-c3ccc(Cl)cc3)no2)cc1	14%[46.1 µM]	.	-13%	0%[46.1 µM]	-19%	-25%
COc1ccc(CC2(C)OC(c3ccc(C)c([N+](=O)[O-])c3)=NN2C(C)=O)cc1 (stereo not given)	?	?	-22%	0.79µM*	-16%	?
C[C@@H](C(=O)OC1C[C@H]2CC[C@@H](C1)N2C)c1ccc(Br)cc1 (stereo not given in full)	.	.	.	.	.	1%
COc1ccc(/C=C2\CC/C(=C\c3ccc(OC)c(OC)c3)C2=O)cc1OC	?	?	i	?	-9%	?
CCN(CC)c1nc(-c2ccccn2)nc(-c2ccccc2)c1C#N	6.3µM*	6.3µM*	?	?	?	?

Screening results: PubChem BioAssay, National Center for Advancing Translational Sciences (NCATS)
